Laboratory results published in the supplement of paper PMC10127200.
Structures can show the parent of a compound that is named as a salt.

The compounds below were run on 786-O (assay: Euclidean distance of Cell Painting phenotypic profile (signed KS, 77 features) to DMSO centroid (dimensionless distance); 5 or 10 uM (library dependent); higher = stronger phenotypic change vs DMSO (phenoactivity)). Settings: 48 h.
How it was run: (§1)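 Phenoactivity is computed as Euclidean distance to the median vehicle profile. The profiles, drawn from 77 Harmony features scored as signed Kolmogorov-Smirnov statistics versus same-plate vehicle wells, were corrected for plate position, correlation-weighted and replicate-averaged at the top dose. Stained cells were imaged confocally at 20X (9 fields/well) after 48 h with library compounds at 10 or 5 uM, 0.1% DMSO final, in five cancer lines and a healthy fibroblast line.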
In the case of `CS(=O)(=O)N1CCc2c(-c3cnc(N)nc3)nc(N3CCOCC3)nc21`, the Euclidean distance is reported as 1.32. Compound `C=CCc1cccc(/C=N/NC(=O)CN2CCN(Cc3ccccc3)CC2)c1O` has an Euclidean distance of 2.25. Compound `O=C(NCCCNc1nc(Nc2cccc(NC(=O)N3CCCC3)c2)ncc1I)c1cccs1` has an Euclidean distance of 2.35. In the case of `N[C@@H]1CCCCN(c2c(F)cc3c(=O)c(C(=O)O)cn(C4CC4)c3c2Cl)C1` [Besifloxacin HCl], the Euclidean distance is reported as 0.849. Work on `C=CC(=O)Nc1cc(Nc2nccc(-c3cn(C4CC4)c4ccccc34)n2)c(OC)cc1N(C)CCN(C)C` yielded an Euclidean distance of 5.66.

What follows are compounds tested on A549 in the same assay as above. Settings: 48 h.
How it was run: as §1
Compound `CCOC(=O)Nc1cc(-c2ccc(C)c(NS(C)(=O)=O)c2)nn2c(C)nnc12` [Bromosporine] has an Euclidean distance of 2.36. For `CC(C)c1nc(CN(C)C(=O)N[C@@H](CCN2CCOCC2)C(=O)N[C@H](CC[C@H](Cc2ccccc2)NC(=O)OCc2cncs2)Cc2ccccc2)cs1` [Cobicistat (GS-9350)], the Euclidean distance was 2.31. With `C=C[C@](C)(O)CC[C@@H]1[C@@]2(C)CCCC(C)(C)[C@@H]2CC[C@@]1(C)O` [Sclareol] the Euclidean distance was 0.762. In the case of `CCCC1O[C@@H]2C[C@H]3[C@@H]4CCC5=CC(=O)C=C[C@]5(C)[C@H]4[C@@H](O)C[C@]3(C)[C@]2(C(=O)CO)O1` (some centres undefined) [Budesonide], the Euclidean distance is reported as 1.89. Compound `CO/N=C(\C(=O)N[C@@H]1C(=O)N2C(C(=O)O)=C(COC(C)=O)CS[C@H]12)c1csc(N)n1` [Cefotaxime sodium] has an Euclidean distance of 0.485. With `O=C(O)Cc1ccccc1Nc1c(Cl)cccc1Cl` [Diclofenac Diethylamine] the Euclidean distance was 0.842. Work on `Cc1cc(C(=O)NOCCO)c(Nc2ccc(I)cc2F)n(C)c1=O` yielded an Euclidean distance of 2.95. Work on `CCCCc1ncc(/C=C(\Cc2cccs2)C(=O)O)n1Cc1ccc(C(=O)O)cc1` [Eprosartan Mesylate] yielded an Euclidean distance of 0.706. `Cn1nc(C(C)(C)C)cc1C(=O)N[C@@H](Cc1cccc(Cl)c1)C(=O)NCC#N` [Cathepsin Inhibitor 1] gave an Euclidean distance of 2.28. In the case of `C/C=C\c1ccc(O)c(OC)c1` [Isoeugenol], the Euclidean distance is reported as 0.444. With `Cc1cc(N2CCN([C@@H]3CN[C@H](C(=O)N4CCSC4)C3)CC2)n(-c2ccccc2)n1` [Teneligliptin hydrobromide] the Euclidean distance was 1.09. Work on `COc1ccc(-c2ccc3c(N4CCOC[C@@H]4C)nc(N4CCOC[C@@H]4C)nc3n2)cc1CO` yielded an Euclidean distance of 3.49. For `CC(C)(C)Cn1c(N)nc2ccc(-c3[nH]c(C(C)(C)C)nc3-c3ccc(F)cc3)nc21`, the Euclidean distance was 2.69. For `CCN1CCN(C(=O)N[C@@H](C(=O)N[C@@H]2C(=O)N3[C@@H]2SC(C)(C)[C@@H]3C(=O)O)c2ccccc2)C(=O)C1=O` [Piperacillin Sodium], the Euclidean distance was 0.62. For `COc1cc(N2CCC(N3CCN(C)CC3)CC2)ccc1Nc1ncc(Cl)c(Nc2ccccc2S(=O)(=O)C(C)C)n1`, the Euclidean distance was 3.06. `OC1CN(CCCOCCc2ccc3sccc3c2)C1` [Edonerpic maleate] showed an Euclidean distance of 0.582. In the case of `c1cc(CN2CCCNCCNCCCNCC2)ccc1CN1CCCNCCNCCCNCC1` [Plerixafor 8HCl (AMD3100 8HCl)], the Euclidean distance is reported as 1.38. For `COc1cc(C(=O)OCCCCNC(=N)N)cc(OC)c1O` [Leonurine], the Euclidean distance was 0.869. For `C[C@H](Cn1cnc2c(N)ncnc21)OCP(=O)(O)O` [Tenofovir], the Euclidean distance was 1.45. `NC(=O)[C@@H]1CSSCCC(=O)N[C@@H](CCCCN=C(N)N)C(=O)NCC(=O)N[C@@H](CC(=O)O)C(=O)N[C@@H](Cc2c[nH]c3ccccc23)C(=O)N2CCC[C@H]2C(=O)N1` [Eptifibatide Acetate] showed an Euclidean distance of 1.02. With `CC[C@H](NC(=O)[C@H](C)NC)C(=O)N1C[C@@H](O)C[C@H]1Cc1c(-c2[nH]c3cc(F)ccc3c2C[C@@H]2C[C@H](O)CN2C(=O)[C@H](CC)NC(=O)[C@H](C)NC)[nH]c2cc(F)ccc12` [Birinapant] the Euclidean distance was 1.08. Work on `C[C@]12CC[C@@H]3c4ccc(O)cc4CC[C@H]3[C@@H]1CC[C@@H]2O` [Estradiol] yielded an Euclidean distance of 0.515. `CCOC(=O)c1c(N)sc2c1CCN(Cc1ccccc1)C2` [Tinoridine hydrochloride] showed an Euclidean distance of 0.9. Compound `Nc1nc2[nH]cc(CCc3ccc(C(=O)N[C@@H](CCC(=O)O)C(=O)O)cc3)c2c(=O)[nH]1` [Pemetrexed Disodium Hydrate] has an Euclidean distance of 2.97. Work on `CC[C@]12CCCN3CCc4c(n(c5ccccc45)[C@@](O)(C(=O)OC)C1)[C@@H]32` [Vincamine] yielded an Euclidean distance of 1.33. `O=C(/C=C/c1ccc(O)c(O)c1)c1ccc(O)cc1O` [Butein] was tested, and the Euclidean distance was 1.3. With `CC(COc1ccccc1)NC(C)C(O)c1ccc(O)cc1` (centres undefined) [Isoxsuprine hydrochloride] the Euclidean distance was 0.704. `Nc1nnc(-c2cccc(Cl)c2Cl)c(N)n1` [Lamotrigine] was tested, and the Euclidean distance was 1.05. `O=C(O)c1cccnc1` [Nicotinic Acid] showed an Euclidean distance of 0.435. With `CC(C)(CO)[C@@H](O)C(=O)NCCC(=O)O` [D-Pantothenic acid] the Euclidean distance was 0.696. `CC1(C)O[C@@H]2C[C@H]3[C@@H]4C[C@H](F)C5=CC(=O)C=C[C@]5(C)[C@@]4(F)[C@@H](O)C[C@]3(C)[C@]2(C(=O)CO)O1` [Fluocinolone Acetonide] showed an Euclidean distance of 1.77. `Cc1ccc(C(=O)N(CCCN)[C@@H](c2nc3cc(Cl)ccc3c(=O)n2Cc2ccccc2)C(C)C)cc1` was tested, and the Euclidean distance was 3.18. With `OC(CN1CCN(c2cccc(Cl)c2)CC1)C(c1ccccc1)c1ccccc1` (centres undefined) the Euclidean distance was 1.33. With `COc1cc(/C=C/C(=O)O)ccc1O` [Sodium ferulate] the Euclidean distance was 1.15. `CS(=O)(=O)N1CCc2c(-c3cnc(N)nc3)nc(N3CCOCC3)nc21` showed an Euclidean distance of 2.54. `C=CCc1cccc(/C=N/NC(=O)CN2CCN(Cc3ccccc3)CC2)c1O` gave an Euclidean distance of 2.14. `O=C(NCCCNc1nc(Nc2cccc(NC(=O)N3CCCC3)c2)ncc1I)c1cccs1` gave an Euclidean distance of 4.29. With `N[C@@H]1CCCCN(c2c(F)cc3c(=O)c(C(=O)O)cn(C4CC4)c3c2Cl)C1` [Besifloxacin HCl] the Euclidean distance was 1.19. `C=CC(=O)Nc1cc(Nc2nccc(-c3cn(C4CC4)c4ccccc34)n2)c(OC)cc1N(C)CCN(C)C` gave an Euclidean distance of 5.01.
